# Test results from PubChem BioAssay (EPA / NIEHS).
# Several values for one entry are separate records, joined by “and”; a condition that tells them apart may be missing. Equal values may be shown once. More than one record can exist for a structure, and the calls need not agree. Activity calls are given as the source filed them. Rule for the calls: active = hit-call score of the fitted dose curve at least 0.9, where 1 is the maximum; inactive = score below 0.9.
# System: not listed separately
# Experiment: ATG_DR4_LXR_CIS: Attagene CIS-FACTORIAL HepG2 Assay for human Liver X Receptor (LXR), DR4 submotif (AID 2282929)
# Conditions: HepG2 Attagene DR4 cis-reporter, mRNA transcription; actives raise or lower the signal
# In short: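 Measures endogenous transcription factor activity via a DR4-driven reporter transcript in human HepG2 cells. Compounds incubated 24 h; mRNA quantified by RT-PCR and capillary electrophoresis, analysed as gain or loss of signal versus DMSO.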
Structure (SMILES),outcome,AC50
CCCCC(CC)COC(=O)CCCCC(=O)OCc1ccccc1 (stereo not drawn),inactive,–
FC(F)(I)C(F)(F)C(F)(F)C(F)(F)C(F)(F)C(F)(F)I,inactive,–
Cc1oc(-c2ccccc2)nc1CCOc1ccc(C[C@H](Nc2ccccc2C(=O)c2ccccc2)C(=O)O)cc1,inactive,–
CN1CCC[C@H]1c1cccnc1,inactive,–
COCC(C)OCC(C)O (stereo not drawn),inactive,–
CN1CCN(c2ccccc2/C=C2\SCCN(c3ccc(Cl)c(Cl)c3)C2=O)CC1,inactive,–
CC(C)(C)CC(C)(C)c1ccc(O)c(-n2nc3ccccc3n2)c1,inactive,–
C[C@@H]1C[C@H]2[C@@H]3CCC4=CC(=O)C=C[C@]4(C)[C@@]3(F)[C@@H](O)C[C@]2(C)[C@@]1(O)C(=O)COP(=O)(O)O,inactive,–
CCc1nn(C2CCCCC2)c2cc(C3(C#N)CCC(C(=O)O)CC3)ccc12 (stereo not drawn),–,129 µM (active)
N#C[C@@H]1CC(F)(F)CN1C(=O)CNC1CC2CCC(C1)N2c1ncccn1 (stereo partly drawn),inactive,–
CCCCCCCCC(=O)O,inactive,–
NC(=O)N(O)[C@@H]1C=C[C@H](Oc2cccc(Oc3ccc(F)cc3)c2)C1,inactive,–
CC(=O)CC(C)(C)O,inactive,–
CCCCCCCCCCCCCC[N+](C)(C)C,inactive,16.6 µM (active)
CC(=O)NC1(c2cccc(F)c2)CCN(CC[C@@]2(c3ccc(Cl)c(Cl)c3)CN(c3ccccc3)C(=O)CO2)CC1,–,37.2 µM (active)
CCCCCCCCCCCCc1ccccc1S(=O)(=O)O,inactive,–
Cc1cc(CCN2CCN(c3nsc4ccccc34)CC2)cc2c1NC(=O)CC2(C)C,–,2.82 µM (active)
CCCCCCC(=O)O,inactive,–

Structure (SMILES),outcome,AC50
OC1CCC(C2CCCCC2)CC1 (stereo not drawn),–,158 µM (active) [middle of 4 runs]
Cc1ccc(S(=O)(=O)O)c(C)c1,inactive,–
NCC(F)(F)C(F)(F)C(F)(F)C(F)(F)C(F)(F)C(F)(F)C(F)(F)F,inactive,–
O=[N+]([O-])c1ccc(O)cc1,inactive,–
CC(C)(C)c1cccc(C(C)(C)C)c1O,inactive,–
CCCCCCCC(=O)O,inactive,–
CCCCC[C@H](O)CC(=O)CCc1ccc(O)c(OC)c1,inactive,–
CCc1ccc(CCOc2ccc(CC3SC(=O)NC3=O)cc2)nc1 (stereo not drawn),inactive,–
CC(O)C(=O)O (stereo not drawn),inactive,–
CC(C)CCCCCCOC(=O)CCCCC(=O)OCCCCCCC(C)C,inactive,–
O=C1OC2(c3ccccc31)c1cc(Br)c(O)c(Br)c1Oc1c2cc(Br)c(O)c1Br,inactive,–
COCC(C)O (stereo not drawn),inactive,–
CCCCCCCCCCCCCCCS(=O)(=O)Oc1ccccc1,inactive,–
Cc1cc(C)c(O)c(C)c1,inactive,–
CC(C)(C)c1ccc(O)c(C(C)(C)C)c1,inactive,–
Oc1cccc(O)c1,inactive,–
CC[C@H](C)[C@@H](C(=O)O)n1sc2ccccc2c1=O,inactive,–

# Molecular target: Aryl hydrocarbon receptor (Homo sapiens) (UniProt P35869)
# Experiment: ATG_Ahr_CIS: Attagene CIS-FACTORIAL HepG2 Assay for human Aryl Hydrocarbon Receptor (Ahr) (AID 2282930)
# Conditions: HepG2 AhR cis-factorial reporter transcription; actives raise or lower the signal
# In short: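 Transient MRTU transfection of HepG2 → 24 h compound exposure → total RNA, oligo(dT) RT → PCR, 6-FAM extension, HpaI cut → CE fluorescence. DMSO = baseline; bidirectional curve fit.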
# Chain of Aryl hydrocarbon receptor (Homo sapiens) (P35869 whole entry, looked up): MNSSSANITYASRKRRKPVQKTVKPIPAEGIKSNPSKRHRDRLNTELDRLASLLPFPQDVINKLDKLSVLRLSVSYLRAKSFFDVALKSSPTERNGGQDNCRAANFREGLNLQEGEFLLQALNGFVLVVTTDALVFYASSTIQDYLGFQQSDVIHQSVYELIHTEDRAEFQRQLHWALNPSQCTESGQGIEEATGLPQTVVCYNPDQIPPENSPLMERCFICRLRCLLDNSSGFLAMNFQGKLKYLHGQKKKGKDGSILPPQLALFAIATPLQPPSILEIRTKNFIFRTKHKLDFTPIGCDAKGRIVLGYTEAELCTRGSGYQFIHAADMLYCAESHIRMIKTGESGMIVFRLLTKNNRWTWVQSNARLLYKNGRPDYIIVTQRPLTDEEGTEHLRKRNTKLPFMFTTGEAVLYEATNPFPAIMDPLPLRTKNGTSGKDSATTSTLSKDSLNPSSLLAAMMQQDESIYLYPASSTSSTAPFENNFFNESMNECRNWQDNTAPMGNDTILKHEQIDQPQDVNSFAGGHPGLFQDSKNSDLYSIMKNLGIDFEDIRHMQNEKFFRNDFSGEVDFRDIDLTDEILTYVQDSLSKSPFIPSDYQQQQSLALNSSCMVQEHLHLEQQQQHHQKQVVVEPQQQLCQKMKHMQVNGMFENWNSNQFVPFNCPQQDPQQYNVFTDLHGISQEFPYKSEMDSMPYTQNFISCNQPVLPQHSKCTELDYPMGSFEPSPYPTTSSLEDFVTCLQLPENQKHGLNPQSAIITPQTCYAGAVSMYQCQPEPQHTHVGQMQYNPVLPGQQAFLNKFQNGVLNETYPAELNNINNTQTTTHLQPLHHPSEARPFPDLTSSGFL
Structure (SMILES),outcome,AC50
CCCCC(CC)COC(=O)CCCCC(=O)OCc1ccccc1 (stereo not drawn),inactive,–
FC(F)(I)C(F)(F)C(F)(F)C(F)(F)C(F)(F)C(F)(F)I,inactive,–
Cc1oc(-c2ccccc2)nc1CCOc1ccc(C[C@H](Nc2ccccc2C(=O)c2ccccc2)C(=O)O)cc1,inactive,–
CN1CCC[C@H]1c1cccnc1,inactive,–
COCC(C)OCC(C)O (stereo not drawn),inactive,–
CN1CCN(c2ccccc2/C=C2\SCCN(c3ccc(Cl)c(Cl)c3)C2=O)CC1,inactive,–
CC(C)(C)CC(C)(C)c1ccc(O)c(-n2nc3ccccc3n2)c1,inactive,–
C[C@@H]1C[C@H]2[C@@H]3CCC4=CC(=O)C=C[C@]4(C)[C@@]3(F)[C@@H](O)C[C@]2(C)[C@@]1(O)C(=O)COP(=O)(O)O,inactive,–
CCc1nn(C2CCCCC2)c2cc(C3(C#N)CCC(C(=O)O)CC3)ccc12 (stereo not drawn),inactive,–
N#C[C@@H]1CC(F)(F)CN1C(=O)CNC1CC2CCC(C1)N2c1ncccn1 (stereo partly drawn),inactive,–
CCCCCCCCC(=O)O,inactive,–
NC(=O)N(O)[C@@H]1C=C[C@H](Oc2cccc(Oc3ccc(F)cc3)c2)C1,inactive,–
CCCCCCCCCCCCCC[N+](C)(C)C,inactive,–
CC(=O)NC1(c2cccc(F)c2)CCN(CC[C@@]2(c3ccc(Cl)c(Cl)c3)CN(c3ccccc3)C(=O)CO2)CC1,inactive,–
CCCCCCCCCCCCc1ccccc1S(=O)(=O)O,inactive,–
Cc1cc(CCN2CCN(c3nsc4ccccc34)CC2)cc2c1NC(=O)CC2(C)C,inactive,–
CCCCCCC(=O)O,inactive,–
OC1CCC(C2CCCCC2)CC1 (stereo not drawn),inactive,1.32 µM (active) and 47 µM (active)

Structure (SMILES),outcome,AC50
Cc1ccc(S(=O)(=O)O)c(C)c1,inactive,–
NCC(F)(F)C(F)(F)C(F)(F)C(F)(F)C(F)(F)C(F)(F)C(F)(F)F,inactive,–
O=[N+]([O-])c1ccc(O)cc1,inactive,–
CC(C)(C)c1cccc(C(C)(C)C)c1O,inactive,–
CCCCCCCC(=O)O,inactive,–
CCCCC[C@H](O)CC(=O)CCc1ccc(O)c(OC)c1,inactive,–
CCc1ccc(CCOc2ccc(CC3SC(=O)NC3=O)cc2)nc1 (stereo not drawn),inactive,–
CC(O)C(=O)O (stereo not drawn),inactive,–
CC(C)CCCCCCOC(=O)CCCCC(=O)OCCCCCCC(C)C,–,60.3 µM (active)
O=C1OC2(c3ccccc31)c1cc(Br)c(O)c(Br)c1Oc1c2cc(Br)c(O)c1Br,inactive,–
COCC(C)O (stereo not drawn),inactive,–
CCCCCCCCCCCCCCCS(=O)(=O)Oc1ccccc1,inactive,–
Cc1cc(C)c(O)c(C)c1,inactive,–
C#C[C@]1(O)CC[C@H]2[C@@H]3CCC4=CC(=O)CC[C@@H]4[C@H]3CC[C@@]21C,inactive,71.5 µM (active) and 50 µM (active)
CC(C)(C)c1ccc(O)c(C(C)(C)C)c1,inactive,–
Oc1cccc(O)c1,inactive,–
CC[C@H](C)[C@@H](C(=O)O)n1sc2ccccc2c1=O,inactive,–
